Screens as filed in PubChem BioAssay.
Compounds with a hit are over-represented: about 21% of the library has one in this group of screens.
SARS PLpro yeast – blocks SARS-CoV papain-like protease in a yeast assay. S. cerevisiae expressing SARS-CoV PLpro, growth rescue. Potency, µM (doses to about 32.9 µM), usual class: activators. actives 0.19% (n = 330,000). AID 485353; calls by dose curve; further: nearly all actives have a fitted effect of over 55% in size
Shiga inhibitor – Shiga toxin inhibition. Vero cells, Shiga toxin protein synthesis inhibition reporter. inhibition, % at 38.7 µM. actives 9.2% (n = 290,000). AID 2315; in the data active means inhibition mostly above about 28%, no sharp cut-off; inactive means mostly below about 43%
CHX counter – counter-screen hit for Shiga toxin inhibitors, cycloheximide; cell reporter, cycloheximide protein synthesis inhibition counterscreen; max response, %; actives 12% (n = 300,000); AID 2314; in the data active means max response mostly above about 13%, no sharp cut-off; inactive means mostly below about 14%; further: read at 38.3 µM for the half of the compounds with a filed dose
Pf growth 48h – inhibits P. falciparum growth in the first generation, 48 h. P. falciparum luciferase growth in erythrocytes, 48 h. Potency, µM (titrated, usually from 28.7 µM), usual class: inhibitors. actives 5.9% (n = 310,000)
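Firefly luciferase activity from engineered P. falciparum reports growth; inhibitors lower the luminescent signal. Cultures contained 2% hematocrit erythrocytes at 0.1% final parasitemia.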
Pf growth 96h – P. falciparum growth inhibition at 96 hours | Potency, µM (highest dose often 28.7 µM), most hits filed as inhibitors | actives 6.9% (n = 320,000) | P. falciparum luciferase reporter growth, 96 h | AID 504834
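Plates of compound plus infected erythrocytes (2% hematocrit, 0.05% parasitemia final) incubate 96 hours, 37 C, 5% CO2. Detection reagent added; reduced luminescence from the parasites' luciferase reporter flags inhibition.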
NS1 function inh – inhibitors of influenza NS1 protein function; AID 2326; Potency, µM (highest dose often 46.1 µM); actives 0.4% (n = 270,000); calls by dose curve; further: actives are rising curves; nearly all actives have a fitted effect of over 50% in size
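Growth recovery, yeast-based: influenza A NS1 expressed in S. cerevisiae causes slow growth, and suppressors are detected by OD600. The parent strain without NS1 is used as positive control.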
Hits are given with their value; – = inactive; ? = inconclusive; · = no result shown. Unless noted, the call rests on the fitted dose curve; in most records, active means well fitted inhibition curve with a large enough effect; inconclusive means small, poorly fitted or top-dose-only effect, or another doubt; inactive means no such curve, though single readings can be large or run the other way.

SMILES	SARS PLpro yeast	Shiga inhibitor	CHX counter	Pf growth 48h	Pf growth 96h	NS1 function inh
O=C(Nc1sc2c(c1C(=O)O)CCC2)c1ccccc1	–	142.8	41.2	–	·	–
Cc1cc(=O)n2[nH]c(-c3ccccc3)cc2n1	·	65.7	–	–	·	–
O=C(OCc1cccc(Cl)c1)c1cc(S(=O)(=O)N2CCCCC2)ccc1N1CCOCC1	–	–	–	?	13.1µM	–
Cc1ccc(NC(=O)CSc2nnc(-c3cccs3)o2)cc1S(=O)(=O)N1CCCCC1	–	–	–	–	?	–
Cc1ccccc1C(=O)Nc1ccc(C(=O)N/N=C/c2ccc(F)cc2)cc1	–	–	–	?	–	·
Cc1ccc(C(=O)N2CCN(CCNC(=O)C(=O)NC(C)C)CC2)cc1	–	–	–	–	–	–
CCCCCNC(=O)c1cc(S(=O)(=O)N2CCCC2)ccc1F	–	–	–	–	12µM	–
O=C(CN1CCCCCC1)N/N=C/c1cccs1	–	–	–	·	–	–
Cc1ccc(-c2noc(COc3ccccc3C)n2)cc1	–	–	29	–	–	–
O=C1C=C(Nc2ccccc2C(=O)O)c2ccccc2C1=O	–	–	–	–	–	–
COC(=O)c1ccccc1NC(=O)CSCC(=O)Nc1ccc(F)cc1	–	–	–	–	–	–
CCC(Oc1ccccc1)C(=O)N(CC)CC(=O)NCc1ccc(F)cc1 (stereo not drawn)	–	·	·	?	–	·
Fc1cccc2sc(Nc3nc4cc5c(cc4s3)OCO5)nc12	–	116	70	–	–	–
COc1ccc(O[C@H]2C=C[C@@H](c3ccccc3)O[C@@H]2COC(=O)CC/C(C)=N/OC[C@@H](O)COCc2ccco2)cc1	–	–	–	?	?	–
CC(OC(=O)c1nccnc1N)C(=O)Nc1ccc(S(=O)(=O)N2CCCC2)cc1 (stereo not drawn)	–	·	·	–	–	·
COc1ccc(-c2[nH]c(-c3cccc(OC)c3)nc2SCC(=O)NC2CCCC2)cc1	–	–	–	–	3.3µM	·
OCCOCCN1CCN(Cc2cccc(Oc3ccccc3)c2)CC1	·	–	–	·	·	·
Cc1cc(C)c(CN2CCC(CO)(CCOc3ccccc3)CC2)cc1C	–	–	–	6.57µM	–	–
COc1ccc(Cn2c(SCc3ccc(C)cc3)nc3cc(OC)c(OC)cc3c2=N)cc1Cl	–	–	–	1.7µM	2.3µM	?
c1ccc2c(c1)Nc1nccnc1S2	–	128	28	–	–	–
CCc1nc(NC(C)C)c2oc3ccccc3c2n1	–	–	–	–	–	–
Cc1cccc(C)c1OCC(=O)NNC(=S)NC(=O)C1CC1	–	–	–	?	10µM	–
Cc1ccc(C(=O)Nc2nnc(-c3ccc(C(C)(C)C)cc3)s2)cc1	–	36	–	–	–	–
COc1ccccc1Nc1nc(N)nc(-c2oc3ccccc3c2C)n1	–	–	–	·	–	–
O=C(C1COc2ccccc2O1)N1CCN(Cc2ccccc2)CC1 (stereo not drawn)	–	·	–	–	8.3µM	–
SMILES	SARS PLpro yeast	Shiga inhibitor	CHX counter	Pf growth 48h	Pf growth 96h	NS1 function inh
COc1ccc2ccc3c(c2c1)N=C[C@]1(O3)N(C)c2ccccc2C1(C)C	–	–	–	?	6.6µM	–
COc1ccc(CNC(=O)C(c2ccncc2)N(C(=O)Cc2cccs2)c2ccccc2)cc1 (stereo not drawn)	–	–	–	–	13.1µM	–
N#CCCN(C(=O)COC(=O)CCc1c[nH]c2ccccc12)c1ccc(F)cc1	–	·	·	?	?	·
O=C(NNC(=O)c1cc(-c2ccco2)nc2ccccc12)c1ccccc1	–	–	–	?	?	–
O=C(Nc1ccc2c(c1)CCCN2C(=O)c1ccco1)c1cc([N+](=O)[O-])ccc1Cl	–	·	·	14.7µM	?	·
O=[N+]([O-])c1ccc(Cl)cc1CNc1ccc(F)c(F)c1	–	–	–	–	8.3µM	–
COc1ccc(C(=O)NCc2cccnc2)cc1S(=O)(=O)N1CCOCC1	–	–	–	–	·	–
COc1ccc(CNC(=O)C2CCN(S(=O)(=O)c3cccc4nsnc34)CC2)cc1	?	–	–	–	–	–
CNc1nc2c(c(=O)[nH]c(=O)n2C)n1CCCc1ccccc1	–	–	–	–	–	–
Oc1ccc(/C=N/NC2=NCCCCC2)cc1	–	–	–	·	–	–
COc1ccc(C(=O)Nc2cc(C)nn2-c2ccc(F)cc2)cc1	–	–	–	–	–	–
Cc1ccc(S(=O)(=O)CCC(=O)OCC(=O)c2cc(C)n(C)c2C)cc1	–	·	·	?	–	·
COc1ccccc1N(CC(=O)Nc1cc(C)on1)S(=O)(=O)c1cccc(C(F)(F)F)c1	–	·	·	13.1µM	?	·
COCC(C)n1c(SCC(=O)NC(=O)NC2CCCC2)nc2ccccc2c1=O (stereo not drawn)	–	·	·	13µM	?	·
O=C(N/N=C/c1ccc(N2CCOCC2)cc1)C1CC1	–	45	–	–	–	·
Cc1onc(-c2ccccc2Cl)c1C(N)=O	–	–	–	–	–	–
Cc1ccccc1C(=O)Nc1ccc(S(=O)(=O)N2CC(C)OC(C)C2)cc1 (stereo not drawn)	–	–	–	–	–	–
COc1ccc(C(=O)NC2CCCCC2)cc1S(=O)(=O)N1CCOCC1	–	–	–	–	?	–
O=c1c2cn[nH]c2nc(SCc2cc(=O)n3cc(Br)ccc3n2)n1-c1ccc(Br)cc1	–	–	22	12µM	–	·
CC1CCC(N2CCNCC2)CC1 (stereo not drawn)	–	–	–	–	15µM	–
Cc1nn(CCCC(=O)Nc2cccnc2Cl)c(C)c1[N+](=O)[O-]	–	–	–	–	?	·
C/C(CC(=O)Nc1cccc2c1CCCC2)=N\NC(=O)c1ccccc1N	–	115.8	30.8	?	–	–
CN(Cc1ccccc1)C(=O)c1cc(-c2ccc(Br)cc2)on1	–	68.9	20.7	–	?	–
Cc1cc(C)cc(N=Cc2ccc([N+](=O)[O-])s2)c1	–	–	–	–	–	–
COc1ccccc1-c1cc(C(=O)N2CCN(S(=O)(=O)c3ccc(C)cc3)CC2)[nH]n1	–	–	–	0.47µM	15µM	–
SMILES	SARS PLpro yeast	Shiga inhibitor	CHX counter	Pf growth 48h	Pf growth 96h	NS1 function inh
COc1ccc(NC(=S)NC(NC(=O)c2ccccc2Cl)C(Cl)(Cl)Cl)c([N+](=O)[O-])c1 (stereo not drawn)	–	–	–	·	3.7µM	–
Cc1nc(SCc2ccc(F)cc2)n[nH]1	–	–	–	–	–	–
CCCCC1CCC(C(=O)N(C)CC(=O)Nc2cccc(F)c2)CC1 (stereo not drawn)	–	–	–	?	?	–
Cc1ccc(Cn2c(SCC(=O)N(C)C3CCS(=O)(=O)C3)nc3ccccc3c2=O)cc1 (stereo not drawn)	–	·	·	?	?	·
Cc1cc(SCC#N)n2nc(C)c(-c3ccccc3)c2n1	–	–	–	–	–	–
O=C(Nc1ccccc1)NC1CCCCNC1=O (stereo not drawn)	–	–	–	–	–	–
COc1ccc(C(=O)NCC2(c3ccc(OC)c(OC)c3)CCCC2)c(OC)c1	–	–	–	12µM	?	–
COc1cc(CN2CCN(CCCc3ccccc3)C(CCO)C2)cc(OC)c1O (stereo not drawn)	–	–	–	–	–	–
